This is a sample that favours compounds with a hit; in the whole collection about 3.4% have one here.
GPR151 activ – activates the human receptor GPR151. Q8TDV0. PathHunter beta-arrestin GPR151 cells, luminescence. activation, % at 11.2 µM. 650,000 compounds, 1% hits; in the data active = activation above about 4.9%;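 note: 0% = median of compound wells and 100% = cells with positive control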
TEAD-YAP block – TEAD-YAP interaction inhibition; HEK-TIYL cells, TEAD-Gal4/YAP UAS-luciferase luminescence; inhibition, % at 9.12 µM; 640,000 compounds, 1.4% hits; in the data active = inhibition above about 32%;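 note: 0% = median of test compound wells and 100% = reference inhibitor wells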
FBW7 act – activators of human E3 ligase FBW7. AlphaScreen FBW7–phospho-cyclin E peptide binding, activator screen. AID 1259310. normalized activity (activation), % at 26.1 µM. 650,000 compounds, 0.13% hits; in the data active = normalized activity above about 1.9%;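 note: purified mutant Fbw7 with reduced substrate affinity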
MITF primary – inhibitors of human MITF | 650,000 compounds, 0.91% hits | O75030 | AlphaScreen MITF homodimerization, bead proximity signal | inhibition, % at 2.6 µM; in the data active = inhibition above about 50%;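 note: 0% = vehicle wells with protein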
Target sequence (O75030 whole entry, looked up): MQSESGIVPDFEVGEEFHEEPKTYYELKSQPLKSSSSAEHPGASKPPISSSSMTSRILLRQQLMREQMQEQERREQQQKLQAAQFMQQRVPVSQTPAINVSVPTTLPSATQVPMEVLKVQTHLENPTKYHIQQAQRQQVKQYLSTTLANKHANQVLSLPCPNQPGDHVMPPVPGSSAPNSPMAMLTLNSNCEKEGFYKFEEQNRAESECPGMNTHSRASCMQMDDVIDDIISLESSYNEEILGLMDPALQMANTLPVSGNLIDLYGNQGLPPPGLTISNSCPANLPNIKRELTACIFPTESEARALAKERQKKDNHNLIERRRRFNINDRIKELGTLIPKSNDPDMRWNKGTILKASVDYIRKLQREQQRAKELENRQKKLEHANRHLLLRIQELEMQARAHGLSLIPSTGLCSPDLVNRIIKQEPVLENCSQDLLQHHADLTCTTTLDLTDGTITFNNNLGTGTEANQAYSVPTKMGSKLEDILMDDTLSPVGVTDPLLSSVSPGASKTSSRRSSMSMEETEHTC
Numbers without * were called inactive.

CC(C)C(=O)N1CCCC(c2nnc(-c3ccccc3F)s2)C1 (stereo not given) was read as GPR151 activ -6.2, TEAD-YAP block 92.6*, FBW7 act 0.0 and MITF primary 8.3.
For CN(CCCC1CCCC1)C(=O)CC1C(=O)NCCN1CCc1ccccc1 (stereo not given) the results were GPR151 activ 0.3, TEAD-YAP block 1.1, FBW7 act 0.2 and MITF primary 13.4.
For Cc1nc(NC(C)c2ccccc2)cc(-c2cncc(Br)c2)n1 (stereo not given) the results were GPR151 activ 1.6, TEAD-YAP block -5.7, FBW7 act -0.2 and MITF primary -7.1.
For Oc1ccc(CCNc2nc(Nc3ccncc3)nc3c2ncn3-c2ccsc2)cc1 the results were GPR151 activ -1.3, TEAD-YAP block 56.2*, FBW7 act -0.1 and MITF primary -16.0.
Screening Cc1nc2c(ccc3nc(NC(=O)CCc4ccccc4)sc32)s1 returned GPR151 activ 1.6, TEAD-YAP block 47.8*, FBW7 act -0.1 and MITF primary -8.2.
For O=C(Nc1ccc(F)cc1)c1ccc(Cl)cc1[N+](=O)[O-] the results were GPR151 activ 0.9, TEAD-YAP block 4.7, FBW7 act 0.0 and MITF primary 6.9.
For CN1CCN(C/C=C/c2ccc(N(C)C)cc2)CC1 the results were GPR151 activ -0.2, TEAD-YAP block 6.1, FBW7 act -0.1 and MITF primary 67.9*.
`CCOc1ccccc1NC(=O)C1=C(C)NC(=O)NC1c1cc(OC)c(OC)c(OC)c1` (stereo not given) gave GPR151 activ 0.4, TEAD-YAP block -11.6, FBW7 act 0.1 and MITF primary -8.8.
`CCOc1ccc(NC(=O)CSc2nc3n[nH]c(C)c3c(=N)n2-c2cccc(OC)c2)cc1` gave GPR151 activ 0.6, TEAD-YAP block 33.0*, FBW7 act 0.2 and MITF primary -0.6.
Screening COc1ccc(S(=O)(=O)Nc2cc(Cl)ccc2OC)cc1 returned GPR151 activ -2.9, TEAD-YAP block 61.3*, FBW7 act 0.5 and MITF primary 3.0.
`Cc1ncn(-c2ccc(Nc3nccc(-c4ccc(C#N)c(NC(C)C)c4)n3)cc2)n1` gave GPR151 activ 0.3, TEAD-YAP block 47.8*, FBW7 act 0.0 and MITF primary 0.7.
`Cn1c(=O)oc2cc(S(=O)(=O)N3CCn4c3nc3ccccc34)ccc21` gave GPR151 activ 0.8, TEAD-YAP block -10.9, FBW7 act -0.1 and MITF primary 3.4.
`CCOC(CCCNc1ncnc2sccc12)OCC` gave GPR151 activ 2.1, TEAD-YAP block 24.7, FBW7 act 0.3 and MITF primary 6.4.
Screening COc1ccc(C(CNC(=O)c2cccc(C)c2)N2CCOCC2)cc1 (stereo not given) returned GPR151 activ 0.4, TEAD-YAP block -2.8, FBW7 act 0.1 and MITF primary -10.7.
`c1ccc(-c2cc3ccccc3[nH]2)nc1` gave GPR151 activ -2.6, TEAD-YAP block -37.5, FBW7 act -0.1 and MITF primary 16.8.
For Cc1cc(OCC(O)CN2CCCCC2)ccc1Cl (stereo not given) the results were GPR151 activ 1.6, TEAD-YAP block 7.3, FBW7 act 0.1 and MITF primary 1.4.
Screening COc1ccc(-c2cnc(NCCCO)nc2)cc1 returned GPR151 activ -1.7, TEAD-YAP block -14.3, FBW7 act 0.1 and MITF primary 4.0.
For Cc1ccc(OC(=O)c2ccccc2Cl)c(-n2nc3ccccc3n2)c1 the results were GPR151 activ -1.2, TEAD-YAP block -20.1, FBW7 act 7.6* and MITF primary -0.3.
For NC1=NC(=O)/C(=C\c2ccccc2Sc2ccc(Cl)cc2)S1 the results were GPR151 activ 3.7, TEAD-YAP block -6.2, FBW7 act 0.5 and MITF primary 8.7.
For O=C(O)C1CCCCC1C(=O)Nc1ccc2c(c1)OCCO2 (stereo not given) the results were GPR151 activ -1.3, TEAD-YAP block 61.7*, FBW7 act 0.4 and MITF primary 18.9.
`Cc1nc(NCCC2=CCCCC2)c2cc(C)sc2n1` gave GPR151 activ -0.4, TEAD-YAP block 40.8*, FBW7 act 0.0 and MITF primary -0.7.
For COc1ccc(-c2n[nH]c3c2C(c2ccc(F)cc2)NC3=O)cc1 (stereo not given) the results were GPR151 activ 1.8, TEAD-YAP block 14.3, FBW7 act -0.1 and MITF primary 4.2.
CC1(C)Cc2c(sc(NC(=O)c3ccc(Br)cc3)c2C(N)=O)C(C)(C)N1 was read as GPR151 activ 4.3, TEAD-YAP block -9.8, FBW7 act 0.0 and MITF primary -0.2.
Screening Cc1cccc(C)c1NC(=O)c1cc2c(=O)n3ccccc3nc2n1C returned GPR151 activ 0.8, TEAD-YAP block 36.6*, FBW7 act 0.3 and MITF primary -8.7.
For O=C1NC(=O)/C(=C\c2cccs2)N1 the results were GPR151 activ -1.4, TEAD-YAP block -8.4, FBW7 act -0.1 and MITF primary -13.2.
Screening CCC(=O)NC(c1ccc(OC)c(OC)c1)c1cc([N+](=O)[O-])c2cccnc2c1O (stereo not given) returned GPR151 activ 0.5, TEAD-YAP block 2.2, FBW7 act -0.8 and MITF primary 67.9*.
Screening COc1ccc2ccccc2c1CN1CCc2nnc(CNC(=O)c3ccccn3)n2CC1 returned GPR151 activ 0.8, TEAD-YAP block -0.7, FBW7 act -0.1 and MITF primary 0.3.
For COc1ccc(Nc2ncc(C(=O)Nc3cc([N+](=O)[O-])ccc3OC)c3ccccc23)cc1 the results were GPR151 activ -0.6, TEAD-YAP block -7.0, FBW7 act 0.0 and MITF primary -2.6.
Screening O=C(NCCN1CCCCC1)c1cccc(CN(C(=O)c2nc3ccc(-c4cn[nH]c4)cc3s2)C2CC2)c1 returned GPR151 activ -1.0, TEAD-YAP block 4.2, FBW7 act 0.6 and MITF primary 31.7.
`O=C(CCCOc1ccc(Cl)cc1Cl)Nc1ncn[nH]1` gave GPR151 activ -0.5, TEAD-YAP block -6.8, FBW7 act -0.1 and MITF primary -9.6.
CCOc1ccc(-n2c(=O)c(C#N)cc3c(=O)n4cccc(C)c4nc32)cc1 was read as GPR151 activ -0.9, TEAD-YAP block 12.1, FBW7 act 0.9 and MITF primary 13.5.
For COc1ccc(/C=N/n2cnc3c([nH]c4ccccc43)c2=O)cc1 the results were GPR151 activ 1.5, TEAD-YAP block -5.9, FBW7 act 0.2 and MITF primary 3.5.
Screening CC(C)N(CCNc1nc(Nc2ccnn2C)nc2c1ncn2-c1ccsc1)C(C)C returned GPR151 activ 3.0, TEAD-YAP block 35.3*, FBW7 act -0.1 and MITF primary 3.4.
N#Cc1ccsc1NC(=O)CCSc1ccc(Cl)cc1 was read as GPR151 activ 2.8, TEAD-YAP block -43.5, FBW7 act 0.0 and MITF primary -4.7.
For COC(=O)c1c(N)sc(C(=O)NCCc2ccccc2)c1C the results were GPR151 activ -5.1, TEAD-YAP block 72.5*, FBW7 act 0.6 and MITF primary 8.0.
c1ccc2c(c1)nc(NCc1ccncc1)c1nc3ccccc3n12 was read as GPR151 activ 0.8, TEAD-YAP block 3.5, FBW7 act -0.1 and MITF primary 0.5.

Source: PubChem BioAssay
